An excerpt weighted towards active compounds, which were near 3.5% of everything screened.
MITF inh: MITF inhibitors, primary screen, biochemical, AlphaScreen, human. AlphaScreen MITF homodimerization, bead proximity signal. actives 0.91% (n = 650,000). Microphthalmia-associated transcription factor (Homo sapiens), O75030. inhibition, % at 2.6 µM. AID 1259374, 2018; in the data active = inhibition above about 50%;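 also: 0% = vehicle wells with protein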
Target sequence (O75030 whole entry, looked up): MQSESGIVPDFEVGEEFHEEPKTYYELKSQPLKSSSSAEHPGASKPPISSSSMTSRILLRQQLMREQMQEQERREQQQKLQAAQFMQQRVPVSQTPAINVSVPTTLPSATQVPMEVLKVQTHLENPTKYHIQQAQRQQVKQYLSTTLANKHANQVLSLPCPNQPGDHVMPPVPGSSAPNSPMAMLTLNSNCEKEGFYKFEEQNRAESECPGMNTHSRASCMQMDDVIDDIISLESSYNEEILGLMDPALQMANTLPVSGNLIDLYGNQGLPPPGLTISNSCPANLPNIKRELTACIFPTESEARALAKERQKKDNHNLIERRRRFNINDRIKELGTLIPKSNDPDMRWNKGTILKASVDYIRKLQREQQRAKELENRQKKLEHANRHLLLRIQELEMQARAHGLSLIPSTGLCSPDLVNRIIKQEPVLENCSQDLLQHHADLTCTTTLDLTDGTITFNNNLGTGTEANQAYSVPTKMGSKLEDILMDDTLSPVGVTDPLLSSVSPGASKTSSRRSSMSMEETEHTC
FBW7 activator: FBW7 E3 ligase activators, primary screen, biochemical, AlphaScreen, human; F-box/WD repeat-containing protein 7 (Homo sapiens), Q969H0; AlphaScreen FBW7–phospho-cyclin E peptide binding, activator screen; normalized activity (activation), % at 26.1 µM; actives 0.13% (n = 650,000); in the data active = normalized activity above about 1.9%;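 also: purified mutant Fbw7 with reduced substrate affinity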
GPR151 activ: activators of human GPR151, primary screen, cell-based, PathHunter beta-arrestin, luminescence; PathHunter beta-arrestin GPR151 cells; activation, % at 11.2 µM; actives 1% (n = 650,000); in the data active = activation above about 4.9%;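 also: 0% = median of compound wells and 100% = cells with positive control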
TEAD-YAP inh: TEAD-YAP interaction inhibition, primary screen, TEAD-YAP interaction inhibitor project, luminescence, HEK-TIYL cells | actives 1.4% (n = 640,000) | inhibition, % at 9.12 µM | TEAD-Gal4/YAP UAS-luciferase luminescence; in the data active = inhibition above about 32%;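 also: 0% = median of test compound wells and 100% = reference inhibitor wells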
GPR151 confirm: GPR151 activators, triplicate retest, confirmation, cell-based, PathHunter beta-arrestin, luminescence. activation, % at 11.2 µM. GPR151 PathHunter beta-arrestin cells, 90 min; % of EA-reagent control over plate median. shares compounds with GPR151 activ. AID 1508609, 2020. 6,700 tested, under 10 active;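 active = mean percent activation across replicates above the confirmation screen cutoff of 4.91%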
GPR119 counter: GPR119 activators in beta-arrestin cells, counter-screen for GPR151 activator project, cell-based, PathHunter beta-arrestin, luminescence, triplicate. activation, % at 11.2 µM. shares compounds with GPR151 activ. AID 1508611, 2020. 90 min; 0 = compound-well median, 100 = enzyme-acceptor control. actives 0.3% (n = 6,700);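 active = mean percent activation in the counterscreen above 29.09%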;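 also: counterscreen on off-target GPR119 to flag nonselective hits from the GPR151 activator screen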
Active calls of the source: *.

Screening CCN1/C(=C/c2ccc3cc(NC(C)=O)ccc3[n+]2CC)Sc2cc(C)ccc21 returned MITF inh 25, FBW7 activator 0, GPR151 activ 0 and TEAD-YAP inh 15.
Screening CCOc1ccc(N2CC(C(=O)N3CCC4(CC3)NC(=O)c3ccccc3N4)CC2=O)cc1 (stereo not drawn) returned MITF inh 2, FBW7 activator 0, GPR151 activ 5.1*, TEAD-YAP inh -4, GPR151 confirm 0 and GPR119 counter -7.
For CC(=O)Nc1ccc(NS(=O)(=O)c2cc(C(C)(C)C)cc(C)c2C)cc1 the results were MITF inh -4, FBW7 activator 0, GPR151 activ 6.4*, TEAD-YAP inh 4, GPR151 confirm 0 and GPR119 counter 6.
For O=C(COc1ccc(Cl)cc1Cl)Nc1ncn[nH]1 the results were MITF inh 13, FBW7 activator 0, GPR151 activ 6.6*, TEAD-YAP inh 42*, GPR151 confirm 3 and GPR119 counter -13.
For O=[N+]([O-])c1ccc(S(=O)(=O)N2CCN(Cc3ccccc3)CC2)cc1 the results were MITF inh 45, FBW7 activator 0, GPR151 activ 1 and TEAD-YAP inh 3.
`CC1(C)OC(=O)C(Cc2ccc([N+](=O)[O-])cc2)(Cc2ccc([N+](=O)[O-])cc2)C(=O)O1` gave MITF inh -2, FBW7 activator 0, GPR151 activ -2 and TEAD-YAP inh -5.
O=C(Nc1ccccc1N(C(=O)C1CC1)S(=O)(=O)c1cccs1)C1CC1 was read as MITF inh 3, FBW7 activator 0, GPR151 activ 5.0*, TEAD-YAP inh 3, GPR151 confirm 0 and GPR119 counter 15.
Screening CC(C)NC(=S)NNC(=O)c1ccc(N2CCOCC2)c([N+](=O)[O-])c1 returned MITF inh -1, FBW7 activator 0, GPR151 activ 0 and TEAD-YAP inh 5.
Screening CN(C)c1ccc(NC2=CC(=O)N(Cc3ccco3)C2=O)cc1 returned MITF inh 37, FBW7 activator 0, GPR151 activ 5.1*, TEAD-YAP inh -1, GPR151 confirm 0 and GPR119 counter -9.
CSc1ccc(S(=O)(=O)N(CC(=O)O)c2ccc(C)cc2)cc1 was read as MITF inh 19, FBW7 activator 1, GPR151 activ 5.8*, TEAD-YAP inh 6, GPR151 confirm -1 and GPR119 counter -11.
Fc1ccccc1NC(=S)NCCN1CCOCC1 was read as MITF inh 20, FBW7 activator 0, GPR151 activ 0 and TEAD-YAP inh -3.
For CCOCCCNC1CCN(c2ccc(NC(=O)c3cccc(Cl)c3)cc2)CC1 the results were MITF inh 12, FBW7 activator 0, GPR151 activ 17*, TEAD-YAP inh 27, GPR151 confirm 0 and GPR119 counter 21.
Cc1cn2c3c(=O)n(CC(N)=O)c(=O)n(C)c3nc2n1CCc1ccccc1 was read as MITF inh 10, FBW7 activator 0, GPR151 activ 0 and TEAD-YAP inh 11.
`CCOC(=O)c1cnc2ccc(C)cc2c1NCCN1CCOCC1` gave MITF inh -2, FBW7 activator 0, GPR151 activ -1 and TEAD-YAP inh -6.
For Cc1ccc(-n2ncc3c(NCc4cccnc4)ncnc32)c(C)c1 the results were MITF inh 6, FBW7 activator 0, GPR151 activ 8.5*, TEAD-YAP inh 2, GPR151 confirm -1 and GPR119 counter -3.
For CCC(Sc1nc2ccccc2c(=O)n1CCc1ccc(OC)c(OC)c1)C(=O)N(CC)CC (stereo not drawn) the results were MITF inh 19, FBW7 activator 1, GPR151 activ 6.0*, TEAD-YAP inh 5, GPR151 confirm 1 and GPR119 counter 9.

Screening results (PubChem)
